# Test results from PubChem BioAssay (NCATS).
# Values joined by “and” are separate entries in the source; they are usually repeats but may differ in a detail not shown here. Equal entries are not always repeated. Records with an inconclusive call do not appear. Entries that show only a call come without a potency. Active and inactive are the calls of the source. Unless noted, calls come from the whole dose curve; as a rule, active = well fitted inhibition curve with a large enough effect; inconclusive = small, poorly fitted or top-dose-only effect; inactive = flat fitted curve, though single readings scatter.
# Tests used:
# [1] = target: Bile acid receptor (Homo sapiens) (UniProt Q96RI1); experiment: qHTS assay for small molecule antagonists of farnesoid X receptor signaling (AID 588526; calls by dose curve)
# Chain of Bile acid receptor (Homo sapiens) (Q96RI1 whole entry, looked up): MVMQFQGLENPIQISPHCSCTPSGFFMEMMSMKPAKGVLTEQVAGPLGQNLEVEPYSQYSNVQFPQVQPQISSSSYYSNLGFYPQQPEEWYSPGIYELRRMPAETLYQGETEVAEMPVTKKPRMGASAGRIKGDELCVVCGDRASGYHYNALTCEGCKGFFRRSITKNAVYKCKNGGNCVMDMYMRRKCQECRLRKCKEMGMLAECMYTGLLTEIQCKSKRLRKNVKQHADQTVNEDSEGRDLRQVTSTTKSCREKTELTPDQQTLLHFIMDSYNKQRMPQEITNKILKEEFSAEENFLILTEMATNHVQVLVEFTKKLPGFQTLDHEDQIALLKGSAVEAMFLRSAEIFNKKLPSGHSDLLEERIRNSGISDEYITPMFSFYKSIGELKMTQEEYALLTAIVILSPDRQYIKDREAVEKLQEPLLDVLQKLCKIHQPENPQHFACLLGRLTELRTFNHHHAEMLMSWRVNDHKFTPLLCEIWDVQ
# Method in brief: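 Antagonist mode: titrated compounds tested against chenodeoxycholic acid stimulation (normalized to 50 uM CDCA and DMSO) in GeneBLAzer HEK293T cells for 16 h. Beta-lactamase read by CCF4 fluorescence; IC50 from Hill fits.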
# [2] = target: Glucocorticoid receptor (Homo sapiens) (UniProt P04150); experiment: qHTS assay for small molecule antagonists of glucocorticoid receptor signaling (AID 588533; active = well fitted inhibition curve with a large enough effect in the signal ratio, with a control signal flat, not every such curve was filed as active; the % refers to the signal ratio;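 note: cells stimulated with 2 nM dexamethasone as agonist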)
# Chain of Glucocorticoid receptor (Homo sapiens) (P04150 whole entry, looked up): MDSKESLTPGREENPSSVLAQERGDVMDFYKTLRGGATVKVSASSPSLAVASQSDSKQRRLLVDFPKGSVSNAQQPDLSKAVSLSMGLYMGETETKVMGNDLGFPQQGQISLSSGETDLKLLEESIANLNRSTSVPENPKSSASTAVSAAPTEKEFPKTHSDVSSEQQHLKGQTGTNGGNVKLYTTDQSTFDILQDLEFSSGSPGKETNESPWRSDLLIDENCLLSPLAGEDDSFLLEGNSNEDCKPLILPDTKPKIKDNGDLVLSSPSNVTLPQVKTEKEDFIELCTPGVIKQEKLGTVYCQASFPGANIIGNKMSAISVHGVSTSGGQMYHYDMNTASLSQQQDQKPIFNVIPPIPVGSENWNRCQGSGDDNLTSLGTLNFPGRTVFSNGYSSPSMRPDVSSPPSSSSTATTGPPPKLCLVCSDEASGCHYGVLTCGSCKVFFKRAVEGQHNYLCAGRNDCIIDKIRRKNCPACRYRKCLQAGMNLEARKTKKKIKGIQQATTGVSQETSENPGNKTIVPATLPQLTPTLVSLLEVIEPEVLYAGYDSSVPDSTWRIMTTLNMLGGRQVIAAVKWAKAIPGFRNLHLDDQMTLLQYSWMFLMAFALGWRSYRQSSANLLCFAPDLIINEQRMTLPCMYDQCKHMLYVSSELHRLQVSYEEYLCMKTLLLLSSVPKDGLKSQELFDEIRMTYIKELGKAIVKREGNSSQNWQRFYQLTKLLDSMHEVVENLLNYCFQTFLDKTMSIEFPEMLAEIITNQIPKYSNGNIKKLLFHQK
# Method in brief: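 Antagonist-mode qHTS: compound titrations added to GRE-bla HeLa cells, then dexamethasone 2 nM final; 18 h, 37 C. CCF4 FRET fluorescence normalized to dexamethasone and DMSO; IC50 from Hill fit.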
# [3] = qHTS assay for small molecule antagonists of peroxisome proliferator-activated receptor delta signaling (AID 588535; active = well fitted inhibition curve with a large enough effect in the signal ratio, with a control signal flat, not every such curve was filed as active; the % refers to the signal ratio;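 for max response: cells co-treated with a PPAR-delta agonist as stimulator during compound exposure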); settings: HEK293T PPARd-UAS-bla, beta-lactamase FRET ratio, 18 h; 460 nm channel
# Method in brief: (§1)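 Fluorescence from CCF4-loaded GeneBLAzer PPAR-delta-UAS-bla HEK293T cells (2 hrs RT loading) quantified reporter inhibition after an 18 hr, 37 C compound exposure across a titration.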
# [4] = target: Peroxisome proliferator-activated receptor delta (Homo sapiens) (UniProt Q03181); experiment: as above
# Chain of Peroxisome proliferator-activated receptor delta (Homo sapiens) (Q03181 whole entry, looked up): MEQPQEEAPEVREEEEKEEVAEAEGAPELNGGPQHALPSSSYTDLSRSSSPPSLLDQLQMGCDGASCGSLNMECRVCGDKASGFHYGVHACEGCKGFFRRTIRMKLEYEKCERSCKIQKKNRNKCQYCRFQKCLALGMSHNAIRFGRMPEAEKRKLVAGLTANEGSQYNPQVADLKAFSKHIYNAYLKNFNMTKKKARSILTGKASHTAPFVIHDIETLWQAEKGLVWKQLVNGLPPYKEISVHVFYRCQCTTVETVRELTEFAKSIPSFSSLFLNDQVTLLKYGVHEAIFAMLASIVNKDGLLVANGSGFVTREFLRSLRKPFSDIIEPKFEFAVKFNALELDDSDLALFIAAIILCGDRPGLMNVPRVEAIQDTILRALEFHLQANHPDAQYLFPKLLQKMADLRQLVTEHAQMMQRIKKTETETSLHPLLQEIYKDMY
# Method in brief: as §1
# [5] = target: Peroxisome proliferator-activated receptor gamma (Homo sapiens) (UniProt P37231); experiment: qHTS assay for small molecule agonists of peroxisome proliferator-activated receptor gamma signaling (AID 588536; active = well fitted curve in the direction sought with a large enough effect in the signal ratio, with a control signal flat, not every such curve was filed as active; the % refers to the signal ratio)
# Chain of Peroxisome proliferator-activated receptor gamma (Homo sapiens) (P37231 whole entry, looked up): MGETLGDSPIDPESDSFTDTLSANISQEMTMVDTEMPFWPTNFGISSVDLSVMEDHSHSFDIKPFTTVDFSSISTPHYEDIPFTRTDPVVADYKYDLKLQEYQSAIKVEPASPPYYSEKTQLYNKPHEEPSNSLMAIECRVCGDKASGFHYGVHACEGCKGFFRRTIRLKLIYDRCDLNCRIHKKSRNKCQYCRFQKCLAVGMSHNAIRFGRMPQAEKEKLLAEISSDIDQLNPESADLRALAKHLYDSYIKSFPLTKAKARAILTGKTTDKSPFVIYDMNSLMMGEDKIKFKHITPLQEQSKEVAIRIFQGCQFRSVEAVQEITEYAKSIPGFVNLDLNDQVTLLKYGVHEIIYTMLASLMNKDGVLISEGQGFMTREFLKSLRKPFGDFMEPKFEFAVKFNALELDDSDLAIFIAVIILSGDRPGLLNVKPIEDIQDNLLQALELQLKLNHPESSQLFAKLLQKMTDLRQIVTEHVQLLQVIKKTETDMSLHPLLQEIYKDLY
# Method in brief: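 Using GeneBLAzer HEK293 cells, response was quantified by CCF4 fluorescence and normalized between basal DMSO (0%) and rosiglitazone 2 uM (100%); curves yielded half-maximal stimulation concentration and efficacy.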
# [6] = target: Peroxisome proliferator-activated receptor gamma (Homo sapiens) (UniProt P37231); experiment: qHTS assay for small molecule antagonists of peroxisome proliferator-activated receptor gamma signaling (AID 588537; active = well fitted inhibition curve with a large enough effect in the signal ratio, with a control signal flat, not every such curve was filed as active; the % refers to the signal ratio; note: potency is the fitted concentration of half-maximal effect)
# Method in brief: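 Fluorescence at 460 and 530 nm (405 nm excitation) reported beta-lactamase cleavage of CCF4 after 2 h room-temperature loading. HEK293 reporter cells in 1% charcoal/dextran-treated FBS had received compound and rosiglitazone for 16 h.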
# [7] = target: Estrogen receptor (Homo sapiens) (UniProt P03372); experiment: qHTS assay for small molecule antagonists of estrogen receptor alpha signaling (AID 588513; active = well fitted curve in the direction sought with a large enough effect in the signal ratio, with a control signal flat, not every such curve was filed as active; the % refers to the signal ratio)
# Chain of Estrogen receptor (Homo sapiens) (P03372 whole entry, looked up): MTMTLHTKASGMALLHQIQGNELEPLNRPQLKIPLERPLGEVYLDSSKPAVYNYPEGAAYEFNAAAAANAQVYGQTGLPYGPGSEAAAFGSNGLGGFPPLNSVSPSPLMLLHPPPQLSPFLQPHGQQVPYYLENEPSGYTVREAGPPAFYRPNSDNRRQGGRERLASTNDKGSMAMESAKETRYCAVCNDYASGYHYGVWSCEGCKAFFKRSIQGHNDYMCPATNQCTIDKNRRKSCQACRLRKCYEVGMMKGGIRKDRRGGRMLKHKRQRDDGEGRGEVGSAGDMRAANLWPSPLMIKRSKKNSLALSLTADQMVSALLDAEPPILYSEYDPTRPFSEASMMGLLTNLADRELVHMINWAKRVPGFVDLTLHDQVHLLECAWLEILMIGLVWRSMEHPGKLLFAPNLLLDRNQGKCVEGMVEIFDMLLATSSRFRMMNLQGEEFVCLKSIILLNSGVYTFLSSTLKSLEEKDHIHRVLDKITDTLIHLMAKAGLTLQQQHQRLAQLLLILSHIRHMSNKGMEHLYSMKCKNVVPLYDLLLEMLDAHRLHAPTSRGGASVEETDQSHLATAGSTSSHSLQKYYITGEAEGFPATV
# Method in brief: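 Beta-lactamase reporter, antagonist mode, HEK 293 GripTite cells; 0.5nM E2 stimulus, 18 h, 37 C; CCF4 dye 2 h RT; fluorescence. IC50 and efficacy from Hill fits, normalized to E2 and DMSO.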
# [8] = target: Glucocorticoid receptor (Homo sapiens) (UniProt P04150); experiment: qHTS assay for small molecule agonists of glucocorticoid receptor signaling (AID 588532; active = well fitted curve in the direction sought with a large enough effect in the signal ratio, with a control signal flat; the % refers to the signal ratio); settings: HeLa MMTV-bla, beta-lactamase ratio, agonist, 18 h; stronger effect = higher value; percent of dexamethasone control, DMSO zero
# Method in brief: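 MMTV-bla HeLa beta-lactamase reporter cells in 1% charcoal/dextran FBS medium, compounds up to 92 uM for 18 h at 37 C, CCF4 readout; normalized to 0.1 uM dexamethasone (100%), EC50 and efficacy from Hill fits.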
# [9] = target: Androgen receptor (Homo sapiens) (UniProt P10275); experiment: qHTS assay for small molecule agonists of androgen receptor signaling (AID 588515; active = well fitted curve in the direction sought with a large enough effect in the signal ratio, with a control signal flat; the % refers to the signal ratio); settings: AR-UAS-bla HEK293, beta-lactamase ratio, agonist 16 h; stronger effect = higher value
# Chain of Androgen receptor (Homo sapiens) (P10275 whole entry, looked up): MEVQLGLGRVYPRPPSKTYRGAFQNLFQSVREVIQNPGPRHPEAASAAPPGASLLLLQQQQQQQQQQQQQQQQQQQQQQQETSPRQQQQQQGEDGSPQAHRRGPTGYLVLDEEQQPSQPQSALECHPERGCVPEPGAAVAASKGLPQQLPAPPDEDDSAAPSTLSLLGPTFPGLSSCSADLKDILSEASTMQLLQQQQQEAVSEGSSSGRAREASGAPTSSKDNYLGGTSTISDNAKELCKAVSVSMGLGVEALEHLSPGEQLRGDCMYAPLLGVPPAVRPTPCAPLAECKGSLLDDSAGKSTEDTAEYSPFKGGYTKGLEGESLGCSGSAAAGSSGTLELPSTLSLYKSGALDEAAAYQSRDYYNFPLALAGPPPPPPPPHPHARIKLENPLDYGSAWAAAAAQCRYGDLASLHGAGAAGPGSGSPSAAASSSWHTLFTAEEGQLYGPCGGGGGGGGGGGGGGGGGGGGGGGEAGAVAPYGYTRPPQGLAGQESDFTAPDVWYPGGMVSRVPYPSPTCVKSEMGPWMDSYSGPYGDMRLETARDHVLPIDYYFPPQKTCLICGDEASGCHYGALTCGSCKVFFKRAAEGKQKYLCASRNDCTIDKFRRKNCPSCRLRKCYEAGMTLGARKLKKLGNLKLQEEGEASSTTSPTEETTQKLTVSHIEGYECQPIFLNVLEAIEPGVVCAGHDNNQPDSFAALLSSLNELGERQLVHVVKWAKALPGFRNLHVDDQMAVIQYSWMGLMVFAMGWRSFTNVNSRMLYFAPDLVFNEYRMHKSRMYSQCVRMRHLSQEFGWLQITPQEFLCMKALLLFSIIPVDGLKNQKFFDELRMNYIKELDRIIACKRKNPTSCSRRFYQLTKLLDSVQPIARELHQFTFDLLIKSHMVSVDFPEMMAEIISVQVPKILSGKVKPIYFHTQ
# Method in brief: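 Stimulation of an AR-responsive β-lactamase reporter in GripTite HEK293 cells was measured after 16 h compound exposure at 37 °C, via CCF4 fluorescence after 2 h RT. EC50 from Hill fits, normalized to R1881 at 30 nM.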
# [10] = target: Androgen receptor (Homo sapiens) (UniProt P10275); experiment: qHTS assay for small molecule antagonists of androgen receptor signaling (AID 588516; active = well fitted curve in the direction sought with a large enough effect in the signal ratio, with a control signal flat, not every such curve was filed as active; the % refers to the signal ratio; note: potency is the fitted concentration of half-maximal effect)
# Method in brief: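 HEK293 AR-UAS-bla cells, 10% dialyzed FBS medium; cpd titration + R1881 10 nM final, 16 h 37 C; CCF4 2 h RT; FRET ratio; IC50/efficacy via Hill fit.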
# [11] = target: Ubiquitin carboxyl-terminal hydrolase 1 (Homo sapiens) (UniProt O94782); experiment: Inhibitors of USP1/UAF1: Pilot qHTS (AID 504865); note: nearly all actives have a fitted effect of over 35% in size; note: potency is the fitted concentration of half-maximal effect
# Chain of Ubiquitin carboxyl-terminal hydrolase 1 (Homo sapiens) (O94782 whole entry, looked up): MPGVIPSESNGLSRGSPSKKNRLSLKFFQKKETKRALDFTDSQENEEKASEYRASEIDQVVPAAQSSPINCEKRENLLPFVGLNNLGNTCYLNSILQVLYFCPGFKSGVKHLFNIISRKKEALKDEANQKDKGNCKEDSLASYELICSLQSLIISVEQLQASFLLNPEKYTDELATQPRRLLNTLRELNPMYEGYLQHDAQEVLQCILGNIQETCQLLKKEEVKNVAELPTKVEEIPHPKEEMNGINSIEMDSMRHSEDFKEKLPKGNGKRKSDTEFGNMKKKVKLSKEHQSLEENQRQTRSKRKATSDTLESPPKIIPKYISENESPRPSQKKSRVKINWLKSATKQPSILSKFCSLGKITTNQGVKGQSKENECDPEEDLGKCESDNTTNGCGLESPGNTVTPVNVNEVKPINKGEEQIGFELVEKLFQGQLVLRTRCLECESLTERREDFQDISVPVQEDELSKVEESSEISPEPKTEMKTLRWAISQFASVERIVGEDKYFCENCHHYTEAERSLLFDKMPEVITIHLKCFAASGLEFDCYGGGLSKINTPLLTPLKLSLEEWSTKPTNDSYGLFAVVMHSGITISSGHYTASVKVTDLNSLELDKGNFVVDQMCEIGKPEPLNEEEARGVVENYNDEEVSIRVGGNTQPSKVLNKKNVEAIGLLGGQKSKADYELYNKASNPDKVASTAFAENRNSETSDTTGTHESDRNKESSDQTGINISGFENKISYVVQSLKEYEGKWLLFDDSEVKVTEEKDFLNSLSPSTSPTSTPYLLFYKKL
# Method in brief: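 1nM USP1/UAF1 + cpd, 15 min RT; start w/ Ub-Rho 150nM final; kinetic FL 480/540 nm, 6 reads q60 s. Buffer 50mM HEPES pH 7.8, 0.5mM EDTA, 1mM TCEP, 0.01% Tween-20, 0.1 mg/ml BSA.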
# [12] = target: DNA dC->dU-editing enzyme APOBEC-3G (Homo sapiens) (UniProt Q9HC16); experiment: qHTS for inhibitors of Vif-A3G interactions: Validation (AID 588379)
# Chain of DNA dC->dU-editing enzyme APOBEC-3G (Homo sapiens) (Q9HC16 whole entry, looked up): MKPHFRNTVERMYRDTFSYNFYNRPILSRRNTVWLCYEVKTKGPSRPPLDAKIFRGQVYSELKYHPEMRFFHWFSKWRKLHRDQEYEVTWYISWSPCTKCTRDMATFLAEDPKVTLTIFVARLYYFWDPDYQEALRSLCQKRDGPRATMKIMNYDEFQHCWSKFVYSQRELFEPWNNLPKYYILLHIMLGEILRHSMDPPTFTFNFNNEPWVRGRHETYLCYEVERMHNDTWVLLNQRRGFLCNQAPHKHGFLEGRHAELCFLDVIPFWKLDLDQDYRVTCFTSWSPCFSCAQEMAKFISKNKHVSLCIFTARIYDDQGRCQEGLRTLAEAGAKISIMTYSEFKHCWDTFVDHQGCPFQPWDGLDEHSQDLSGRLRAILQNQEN
# Method in brief: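 Yellow fluorescence (Ex 488, Em 500-530) of Vif-coexpressing HeLa A3G-eYFP cells, scanned by Acumen cytometer, reports blocked A3G degradation. Cells plated at 700/well overnight at 37 deg C before compound addition, then a further overnight compound incubation at 37 deg C.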
structure (smiles),measurement,setting,value
CCCCOC(=O)CC(CC(=O)OCCCC)(OC(C)=O)C(=O)OCCCC,outcome,[1],inactive
same,outcome,[2],inactive
same,max response,[3],0.806%
same,outcome,[4],inactive
same,outcome,[5],inactive
same,Potency,[6],inactive
CCCCC(CC)COC(=O)c1ccc(N(C)C)cc1 (configuration not stated),Potency,[7],inactive
same,outcome,[1],inactive
same,activation,[8],-4.68% (inactive)
same,outcome,[2],inactive
same,max response,[3],0.453% and -4.75%
same,outcome,[4],inactive
same,outcome,[5],inactive
same,Potency,[6],inactive
CC1(C)OC[C@@H]2O[C@@]3(C(=O)O)OC(C)(C)O[C@H]3[C@@H]2O1,outcome,[5],inactive
same,Potency,[6],inactive
NC(=O)c1ccccc1O,Potency,[7],inactive
same,activation,[8],9.52% (inactive)
same,outcome,[2],inactive
same,max response,[3],7.67%
same,outcome,[4],inactive
same,outcome,[5],inactive
CCOc1ccc(NC(C)=O)cc1,Potency,[7],inactive
same,activation,[9],13.2% (inactive) and 14.9% (inactive)
same,Potency,[10],inactive
same,outcome,[1],inactive
same,activation,[8],0.725% (inactive)
same,outcome,[2],inactive
same,outcome,[5],inactive
same,Potency,[6],inactive
CN(C)C(=O)Nc1ccc(Cl)c(Cl)c1,Potency,[11],inactive
same,Potency,[7],inactive
same,activation,[9],0.958% (inactive)
same,Potency,[10],inactive
same,activation,[8],-4.05% (inactive)
same,outcome,[2],inactive
same,max response,[3],4.49%
same,outcome,[4],inactive
same,outcome,[5],inactive
same,Potency,[6],inactive
CCCCCCCCCCCCCC(=O)OC(C)C,Potency,[7],inactive
same,Potency,[10],inactive
same,activation,[8],5.08% (inactive)
same,outcome,[2],inactive
same,outcome,[5],inactive
same,Potency,[6],inactive
CCCCCCCCOc1ccc(C(=O)c2ccccc2)c(O)c1,max response,[3],16.2%
same,outcome,[4],inactive
same,outcome,[5],inactive
same,Potency,[6],inactive
O=C(c1ccc(F)cc1)C1CCN(CCn2c(=S)[nH]c3ccccc3c2=O)CC1,Potency,[11],inactive
same,outcome,[12],inactive
COc1ccccc1N1CCN(CCCCNC(=O)c2ccc(-c3ccc(C(C)=O)cc3)cc2)CC1,Potency,[11],inactive
same,outcome,[12],inactive
CN1CCc2cccc3c2[C@H]1Cc1ccc(O)c(O)c1-3,Potency,[11],inactive
same,outcome,[12],inactive
COc1cc([C@H]2Oc3cc([C@H]4Oc5cc(O)cc(O)c5C(=O)[C@@H]4O)ccc3O[C@@H]2CO)ccc1O,Potency,[11],inactive
same,Potency,[7],inactive
same,outcome,[1],inactive
same,activation,[8],-3.21% (inactive)
CC(C)(C)CC(C)(C)c1ccc(O)c(-n2nc3ccccc3n2)c1,activation,[8],-3.64% (inactive)
same,Potency,[6],inactive
OC[C@H]1O[C@@H]2O[C@H]3[C@H](O)[C@@H](O)[C@@H](O[C@H]4[C@H](O)[C@@H](O)[C@@H](O[C@H]5[C@H](O)[C@@H](O)[C@@H](O[C@H]6[C@H](O)[C@@H](O)[C@@H](O[C@H]7[C@H](O)[C@@H](O)[C@@H](O[C@H]8[C@H](O)[C@@H](O)[C@@H](O[C@H]1[C@H](O)[C@H]2O)O[C@@H]8CO)O[C@@H]7CO)O[C@@H]6CO)O[C@@H]5CO)O[C@@H]4CO)O[C@@H]3CO,Potency,[11],inactive
same,activation,[8],-6.02% (inactive)
Cl/C(=C\n1cncn1)c1ccc(Cl)cc1Cl,Potency,[11],inactive
same,outcome,[12],inactive
CCCCCCCCCCCCCCCCO,Potency,[7],inactive
same,activation,[8],-8.72% (inactive)
same,outcome,[2],inactive
same,max response,[3],-7.5%
same,outcome,[4],inactive
same,outcome,[5],inactive
same,Potency,[6],inactive
C=C[C@@]1(C)CC(=O)[C@]2(O)[C@@]3(C)[C@@H](O)CCC(C)(C)[C@@H]3[C@H](O)[C@H](OC(C)=O)[C@@]2(C)O1,Potency,[11],inactive
same,activation,[8],3.9% (inactive)
same,outcome,[2],inactive
same,Potency,[6],inactive
Cc1ncc(CO)c(C=O)c1O,Potency,[11],inactive
same,outcome,[12],inactive
CCCN(CCC)S(=O)(=O)c1ccc(C(=O)O)cc1,activation,[9],-5.06% (inactive) and 5.71% (inactive)
same,Potency,[10],inactive
same,outcome,[1],inactive
same,activation,[8],0.219% (inactive) and 1.81% (inactive)
same,outcome,[2],inactive
same,max response,[3],32.2% and 48.9%
same,outcome,[4],inactive
same,outcome,[5],inactive
same,Potency,[6],inactive
COc1ccc(C(=O)c2ccccc2)c(O)c1,Potency,[11],inactive
same,Potency,[7],inactive
same,activation,[9],0.242% (inactive) and -6.84% (inactive)
same,outcome,[1],inactive
same,activation,[8],4.95% (inactive) and -5.72% (inactive)
same,outcome,[2],inactive
same,max response,[3],-3.7% and 9.95%
same,outcome,[4],inactive
same,outcome,[5],inactive
same,Potency,[6],inactive
NCCNc1cccc2ccccc12,Potency,[11],inactive
same,activation,[9],6.42% (inactive)
same,Potency,[10],39.8 µM (active)
same,activation,[8],3.88% (inactive) and -4.01% (inactive)
same,outcome,[2],inactive
same,max response,[3],22%
same,outcome,[4],inactive
same,outcome,[5],inactive
same,Potency,[6],39.8 µM (active)
Oc1c(Cl)cc(Cl)c(Cl)c1Cc1c(O)c(Cl)cc(Cl)c1Cl,Potency,[11],79.4 µM (active) and 31.6 µM (active)
same,activation,[8],-7.2% (inactive) and -4.02% (inactive)
Oc1ccc(Cl)cc1Cc1cc(Cl)ccc1O,activation,[8],-2.26% (inactive) and 2.38% (inactive)
CCCCCCCCCCCCCCCC(=O)O,outcome,[2],inactive
same,outcome,[5],inactive
